Test results from PubChem BioAssay (NCI).
About 83,000 compounds went through this panel and 20% of them were active in at least one assay; those are over-represented in the sample as a whole.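 Cells were grown in 96-well plates and exposed to the test compound at a single concentration for 48 hours; results are reported as percent growth, with values below 10 considered active.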 Values without a mark were called inactive. Active and inactive are the calls of the source.

Tested on: HOP-92 NSCLC
Assay: NCI-60 one-dose screen, 48 h (100 = growth as untreated, 0 = no growth, -100 = all killed)
Details: 10 µM

Row | SMILES | growth
1 | COc1ccc2c(c1)CC=C1[C@@H]2CC[C@]2(C)C(=O)/C(=N/O)C[C@@H]12 | 96.5%
2 | CC(C)(C)OC(=O)CN1CCc2c(sc3ncnc(N/N=C/c4ccccc4Br)c23)C1 | 73.7%
3 | COc1cc(/C=C/c2cc(/C=C/c3ccc(O)c(OC)c3)n(C(=O)Nc3ccccc3Cl)n2)ccc1O | -14.4% (active)
4 | O=C(CSc1nnc(-c2ccc(Cl)cc2)o1)Nc1ccc(C(=O)/C=C/c2ccc(Cl)cc2)cc1 | 106%
5 | Nc1nc(Cn2c(-c3nonc3N)nc3ccccc32)nc(N2CCCCC2)n1 | 82.3%
6 | CC(C)N(CCOc1ccc(-c2nc3sccn3c2-c2ccnc(S(C)(=O)=O)n2)cc1)C(C)C | 29.6%
7 | O=C1CSC(=S)N1/N=C/c1ccc(Cl)s1 | 110%
8 | CCN(CC)CCOC(=O)c1cc(OCc2ccccc2)c(OCc2ccccc2)c(OCc2ccccc2)c1 | 40%
9 | CNC(=O)c1cc(Oc2ccc3c(c2)sc2nc(-c4ccc(N)cc4)cn23)ccn1 | 58.4%
10 | COc1ccc(-c2cc(-c3ccc(Cl)cc3)nc(SCCCCCCC(=O)NO)n2)cc1OC | 40.6%
11 | O=C(O)COc1c(Cl)cc([N+](=O)[O-])cc1Cl | 78.5%
12 | COC(=O)C1(O)NC(=C(C#N)C#N)C(C#N)=C1C(=O)c1ccc(OC)c(OC)c1 (stereo unspecified) | 90.3%
13 | COc1ccc(C2=Cn3c(CCC(=O)c4nc5ccccc5[nH]4)nnc3SC2)cc1 | 77.5%
14 | COc1cc2cc(Oc3ccc(NC(=O)c4cc(C(F)(F)F)cc(C(F)(F)F)c4)cc3)c(C)nc2cc1OC | -6.21% (active)
15 | Oc1ccc(/C=N/N=C2c3ccccc3-c3ccccc32)c(O)c1 | 79.5%
16 | COc1cccc(C2C(C#N)=C(N)Oc3cc(N)ccc32)c1 (stereo unspecified) | 36.9%
17 | COc1ccc(C(c2ccc(OCCN(C)C)cc2)c2cc3ccccc3c3ccccc23)cc1 (stereo unspecified) | 63.6%
18 | Clc1nc2ccc(Br)cc2cc1-c1nc2ccccc2[nH]1 | 71.3%
19 | Cc1cccc(N=Cc2ccccc2O)c1C | 97.3%
20 | CC(C)c1ccc(C(C)C(=O)N(CC2=C(C(C)c3ccccn3)c3ccccc3C2)C(C)C)cc1 (stereo unspecified) | 20.3%
21 | CC(=O)N[C@H](C(=O)N[C@@H](CCCNC(=N)N)C(=O)N[C@@H](CCCCN)C(=O)N[C@@H](CCCNC(=N)N)C(=O)NC(C(=O)N[C@@H](CC(C)C)C(=O)N[C@@H](CCCNC(=N)N)C(=O)N[C@@]1(C)CCC/C=C\CCC[C@@](C)(C(=O)N[C@@H](CCCNC(=N)N)C(=O)N[C@@H](CCC(=O)O)C(=O)N[C@@H](CC(C)C)C(=O)N[C@H](C(=O)N[C@@H](CCC(=O)O)C(N)=O)C(C)C)NC(=O)[C@H](CCC(N)=O)NC(=O)[C@H](CC(C)C)NC(=O)[C@H](CC(C)C)NC1=O)[C@@H](C)O)C(C)C (stereo partly specified) | -76% (active)
22 | COc1cc2c(cc1NC(=O)C(Cl)Cl)-c1ccc(NC(=O)C(Cl)Cl)cc1C2 | 40.2%
23 | CC1OC2CC(=O)OC2C2=C1C(=O)c1c(O)c3c(c(O)c1C2=O)C1CC(O)C3(O)C(C)O1 (stereo unspecified) | -13% (active)
24 | COc1cc(-c2csc(NC(=O)Nc3ccc(Cl)c(C(F)(F)F)c3)n2)cc(OC)c1OC | -35.4% (active)
25 | COc1cc2cc(Oc3ccc(NC(=O)Nc4ccc(C(F)(F)F)cc4)cc3)c(C)nc2cc1OC | 56.3%
26 | COc1ccc(/C=C/C(=O)C(=O)/C=C/c2ccc(OC)c(OC)c2)cc1OC | 109%

Tested on: NCI-H522 lung
Assay: as above
Details: 10 µM

Row | SMILES | growth
27 | C[n+]1c2ccccc2nc2ccccc21 | -39.4% (active)
28 | C=CCn1c(SCC(=O)Nc2ccc(C(=O)/C=C/c3ccc(OC)cc3)cc2)nnc1-c1ccc(OC)c(OC)c1 | 65.6%
29 | Cc1n[nH]c(C)c1N=Nc1cccc2c1C(=O)c1ccccc1C2=O | 86.7%
30 | CC[C@H]1OC(=O)[C@H](C)[C@@H](O[C@H]2C[C@@](C)(OC)[C@@H](O)[C@H](C)O2)[C@H](C)[C@@H](O[C@@H]2O[C@H](C)C[C@H](N(C)C)[C@H]2O)[C@](C)(OC)C/C(C)=C2/O[C@@]1(C)C=C2C | 44.4%
31 | CCOC(=O)CN(c1sc(C)c(C)c1C(=O)OCC)S(=O)(=O)c1ccc(C)cc1 | 108%
32 | Cc1noc(C)c1CSc1ccccc1C(=O)N1CCN(c2cccc(C(F)(F)F)c2)CC1 | 62%
33 | O=C(CCCSc1nc(-c2ccccc2)cc(-c2ccc(Cl)cc2)n1)NO | 7.31% (active)
34 | O=C(Nc1ccc(F)cc1)c1cc2ccccc2cc1O | 56.5%
35 | COc1ccc(-c2cc(-c3ccccc3)nc(SCCCCCCC(=O)NO)n2)cc1 | 18.8%
36 | COc1cc2c(cc1NC(=O)C(F)(F)F)-c1ccc(NC(=O)C(F)(F)F)cc1C2 | 99.2%
37 | S=C(NCc1ccccc1)NCc1ccccc1 | 82.4%
38 | NNC(=O)Oc1c(Cl)cc(Cl)cc1[N+](=O)[O-] | 96.9%
39 | Cc1c(Cl)cccc1NC(=O)CN1CCOCC1 | 75.1%
40 | O=C1c2ccccc2C(=O)N1CCCCNc1ccccc1 | 101%
41 | COc1ccc2c(c1)CC=C1[C@@H]2CC[C@]2(C)C(=O)/C(=N/O)C[C@@H]12 | 102%
42 | CC(C)(C)OC(=O)CN1CCc2c(sc3ncnc(N/N=C/c4ccccc4Br)c23)C1 | 53.4%
43 | COc1cc(/C=C/c2cc(/C=C/c3ccc(O)c(OC)c3)n(C(=O)Nc3ccccc3Cl)n2)ccc1O | -18.7% (active)
44 | O=C(CSc1nnc(-c2ccc(Cl)cc2)o1)Nc1ccc(C(=O)/C=C/c2ccc(Cl)cc2)cc1 | 86.8%
45 | Nc1nc(Cn2c(-c3nonc3N)nc3ccccc32)nc(N2CCCCC2)n1 | 71.7%
46 | CC(C)N(CCOc1ccc(-c2nc3sccn3c2-c2ccnc(S(C)(=O)=O)n2)cc1)C(C)C | -26.9% (active)

Row | SMILES | growth
47 | O=C1CSC(=S)N1/N=C/c1ccc(Cl)s1 | 96.2%
48 | CCN(CC)CCOC(=O)c1cc(OCc2ccccc2)c(OCc2ccccc2)c(OCc2ccccc2)c1 | 45%
49 | CNC(=O)c1cc(Oc2ccc3c(c2)sc2nc(-c4ccc(N)cc4)cn23)ccn1 | -22.6% (active)
50 | COc1ccc(-c2cc(-c3ccc(Cl)cc3)nc(SCCCCCCC(=O)NO)n2)cc1OC | 45.4%
51 | O=C(O)COc1c(Cl)cc([N+](=O)[O-])cc1Cl | 76.8%
52 | COC(=O)C1(O)NC(=C(C#N)C#N)C(C#N)=C1C(=O)c1ccc(OC)c(OC)c1 (stereo unspecified) | 90.3%
53 | COc1ccc(C2=Cn3c(CCC(=O)c4nc5ccccc5[nH]4)nnc3SC2)cc1 | 98.6%
54 | COc1cc2cc(Oc3ccc(NC(=O)c4cc(C(F)(F)F)cc(C(F)(F)F)c4)cc3)c(C)nc2cc1OC | 34%
55 | Oc1ccc(/C=N/N=C2c3ccccc3-c3ccccc32)c(O)c1 | 74.5%
56 | COc1cccc(C2C(C#N)=C(N)Oc3cc(N)ccc32)c1 (stereo unspecified) | -0.592% (active)
57 | COc1ccc(C(c2ccc(OCCN(C)C)cc2)c2cc3ccccc3c3ccccc23)cc1 (stereo unspecified) | 75%
58 | Clc1nc2ccc(Br)cc2cc1-c1nc2ccccc2[nH]1 | 53.1%
59 | Cc1cccc(N=Cc2ccccc2O)c1C | 114%
60 | CC(C)c1ccc(C(C)C(=O)N(CC2=C(C(C)c3ccccn3)c3ccccc3C2)C(C)C)cc1 (stereo unspecified) | 24.9%
61 | CC(=O)N[C@H](C(=O)N[C@@H](CCCNC(=N)N)C(=O)N[C@@H](CCCCN)C(=O)N[C@@H](CCCNC(=N)N)C(=O)NC(C(=O)N[C@@H](CC(C)C)C(=O)N[C@@H](CCCNC(=N)N)C(=O)N[C@@]1(C)CCC/C=C\CCC[C@@](C)(C(=O)N[C@@H](CCCNC(=N)N)C(=O)N[C@@H](CCC(=O)O)C(=O)N[C@@H](CC(C)C)C(=O)N[C@H](C(=O)N[C@@H](CCC(=O)O)C(N)=O)C(C)C)NC(=O)[C@H](CCC(N)=O)NC(=O)[C@H](CC(C)C)NC(=O)[C@H](CC(C)C)NC1=O)[C@@H](C)O)C(C)C (stereo partly specified) | 36.5%
62 | COc1cc2c(cc1NC(=O)C(Cl)Cl)-c1ccc(NC(=O)C(Cl)Cl)cc1C2 | 82.5%
63 | CC1OC2CC(=O)OC2C2=C1C(=O)c1c(O)c3c(c(O)c1C2=O)C1CC(O)C3(O)C(C)O1 (stereo unspecified) | -66.4% (active)
64 | COc1cc(-c2csc(NC(=O)Nc3ccc(Cl)c(C(F)(F)F)c3)n2)cc(OC)c1OC | -25.4% (active)
65 | COc1cc2cc(Oc3ccc(NC(=O)Nc4ccc(C(F)(F)F)cc4)cc3)c(C)nc2cc1OC | 63.2%
66 | COc1ccc(/C=C/C(=O)C(=O)/C=C/c2ccc(OC)c(OC)c2)cc1OC | 47.8%
